# This is part of a sample that, as a whole, favours compounds with a hit. Of some 83,000 tested, about 20% had one in any assay.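 The endpoint reported here, percent growth, reads 100 for growth as untreated, 0 for no net growth and -100 for all cells dead.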 A number with no mark means an inactive call. The source made the active and inactive calls. The calls were made as follows: active = growth percent below 10; inactive = the rest.
# Assays:
# Assay in all cases: NCI-60 one-dose screen, 48 h (100 = growth as untreated, 0 = no growth, -100 = all killed)
# Conditions in all cases: 10 µM unless noted
# DU-145 prostate = tested on: DU-145 prostate
# K-562 leukemia = tested on: K-562 leukemia
# MALME-3M melanoma = tested on: MALME-3M melanoma
# MDA-MB-231 breast = tested on: MDA-MB-231 breast
# RXF 393 renal = tested on: RXF 393 renal
# SF-268 CNS = tested on: SF-268 CNS
# SF-295 CNS = tested on: SF-295 CNS
# SF-539 CNS = tested on: SF-539 CNS
# UACC-257 melanoma = tested on: UACC-257 melanoma
# M14 melanoma = tested on: M14 melanoma
# HCT-15 colon = tested on: HCT-15 colon
# HT29 colon = tested on: HT29 colon
# SNB-75 CNS = tested on: SNB-75 CNS
# SNB-19 CNS = tested on: SNB-19 CNS
# U251 CNS = tested on: U251 CNS
# PC-3 prostate = tested on: PC-3 prostate
# SK-MEL-5 melanoma = tested on: SK-MEL-5 melanoma
# UACC-62 melanoma = tested on: UACC-62 melanoma
# LOX IMVI melanoma = tested on: LOX IMVI melanoma
# SK-MEL-28 melanoma = tested on: SK-MEL-28 melanoma
Structure (SMILES),growth (DU-145 prostate),growth (K-562 leukemia),growth (MALME-3M melanoma),growth (MDA-MB-231 breast),growth (RXF 393 renal),growth (SF-268 CNS),growth (SF-295 CNS),growth (SF-539 CNS),growth (UACC-257 melanoma),growth (M14 melanoma),growth (HCT-15 colon),growth (HT29 colon),growth (SNB-75 CNS),growth (SNB-19 CNS),growth (U251 CNS),growth (PC-3 prostate),growth (SK-MEL-5 melanoma),growth (UACC-62 melanoma),growth (LOX IMVI melanoma),growth (SK-MEL-28 melanoma)
CCNCCNc1cc(-c2ccc(C(=O)OC)cc2)c(C#N)c2nc3ccccc3n12,38.1%,2.65% (active),88.5%,0.164% (active),16%,30.8%,-62.1% (active),-80.1% (active),53.1%,31.5%,45.8%,4.67% (active),-38.2% (active),41.8%,-29% (active),54.1%,71.6%,-17.7% (active),-53.4% (active),17%
COc1ccccc1C(=O)NC(=S)Nc1ccc(-c2nc3ccccc3[nH]2)cc1,42.9%,48%,27.5%,-10.1% (active),49.1%,49.2%,61.3%,48.1%,94.3%,54.3%,59.5%,14.8%,-62.7% (active),84%,29.3%,86%,25.8%,109%,20%,69.5%
CCN(CC)CCOC(=O)N1c2ccccc2Sc2ccccc21,99.9%,90.7%,91.4%,81.9%,98.3%,102%,93.8%,100%,102%,93.4%,102%,75.9%,84.2%,97.8%,91.8%,68.8%,94.2%,91%,96.7%,101%
COc1cc2c(cc1OC)-c1ccc3cc4c(cc3c1N(CCCN(C)C)C2)OCO4,38.9%,20.6%,58.2%,36.3%,35.1%,34%,42.7%,40.2%,34.6%,33.2%,52%,11.5%,44.1%,25.3%,18.2%,23%,43.9%,44%,19.5%,58.8%
CNCCNc1nc2ccccc2c2c(=O)c3cc(F)ccc3oc12,48.6%,56%,86.3%,39.2%,59.2%,58.2%,75.4%,58.9%,99.4%,86.8%,49.1%,24.5%,56.8%,57.9%,50.2%,46.9%,73.3%,85%,44.6%,84.5%
CCOC(=O)c1c(C)[nH]c(C(=O)CCC(=O)OC)c1C,100%,102%,98.7%,115%,112%,98.3%,91.8%,100%,112%,97.5%,92.4%,86.7%,106%,106%,99.9%,81.2%,106%,101%,103%,111%
NC(=O)c1c(NC(=O)c2ccc(C(F)(F)F)cc2Cl)sc2c1CCC(=O)C2,18.9%,-11.7% (active),-24.7% (active),-55.3% (active),-39% (active),-2.06% (active),-27.2% (active),-84.8% (active),-22.4% (active),-30.1% (active),-35% (active),1.16% (active),-81.9% (active),14%,-5.53% (active),-68.8% (active),-91.9% (active),-74.7% (active),-15.5% (active),-67.2% (active)
CS(=O)(=O)c1ccc(N/N=C/c2c(-c3ccc(S(C)(=O)=O)cc3)[nH]c3ccc(F)cc23)cc1,39.9%,10.5%,10.7%,29.6%,-10.9% (active),39.3%,-52.8% (active),-19.8% (active),14.1%,32.9%,62.7%,21.8%,38.8%,26.1%,11.2%,33.9%,-35.4% (active),25.7%,3.68% (active),14.7%
CC(=O)OCCc1ccccc1,134%,79.2%,87.8%,110%,107%,128%,101%,103%,100%,78.6%,107%,107%,74.4%,102%,100%,99.2%,105%,100%,101%,111%
CCCCCCCCn1cc(C2=C(c3coc4ccc(OC)cc34)C(=O)NC2=O)c2ccccc21,106%,121%,89.5%,102%,105%,97.2%,97.2%,95.7%,94.7%,96.1%,97.4%,99.3%,84.8%,108%,97.2%,107%,99.2%,96.2%,61.2%,101%
COc1ccc(C(=O)/C=C/C23c4ccccc4C(c4ccccc42)C2C(=O)NC(=O)C23)cc1 (stereo not given),97.4%,86.3%,98%,94.9%,95.9%,90.5%,106%,89.9%,89.4%,105%,91.3%,97.3%,85%,92.6%,93.7%,102%,95.9%,90.6%,90.1%,108%
N[C@H]1CCC[C@@H]1NCCCCN1C(=O)c2cccc3cccc(c23)C1=O,43.4%,65.9%,104%,52.4%,63.9%,48.1%,71.9%,29.7%,104%,53.1%,83.6%,26.2%,75.7%,77%,63%,55%,91.6%,95.7%,26.1%,90.3%
CN(CCCCCCCCNc1ccnc2ccccc12)Cc1ccc(-c2ccc(-c3ccc(C#N)cc3)s2)cc1,-67.3% (active),-18.4% (active),-80.7% (active),-80.1% (active),-86% (active),-76.6% (active),-64.1% (active),-89% (active),-38.7% (active),-84% (active),-82.1% (active),-55.1% (active),42.5%,-14.6% (active),-73.7% (active),-63.7% (active),-100% (active),-37.4% (active),-96.2% (active),-84.1% (active)
Oc1ccccc1-c1nc2ccccn2c1NCCN1CCOCC1,102%,83%,96.2%,92.7%,109%,96.1%,98%,97.2%,96.2%,96.5%,99.4%,93.8%,80.2%,99.7%,97%,87.4%,98.7%,95.3%,94.4%,94.4%
NC(N)=N/N=C/CO,101%,99.2%,111%,111%,109%,105%,103%,97.5%,95.9%,99%,106%,98.4%,89.9%,111%,105%,91.2%,102%,113%,93.1%,106%
O=C(/C=C/C12c3ccccc3C(c3ccccc31)C1C(=O)NC(=O)C12)c1ccccc1 (stereo not given),19.4%,13.5%,47.5%,14%,-13.1% (active),29.6%,28.2%,18.5%,46.6%,19.6%,20%,18.3%,-2.11% (active),32.9%,25.6%,29.9%,28.8%,36.3%,2.81% (active),44.7%

# — PubChem BioAssay (NCI)
